Shown are actives, neighbours in structure and some others; about 12% of the full set was active somewhere.
RORg inh – blocks mouse ROR gamma transcriptional activity; AID 2551; 310,000 tested, 5.4% active; Potency, µM (top dose mostly 53.6 µM), without a hit: top-dose activity change, negative = inhibition, most hits filed as inhibitors; Drosophila S2 Gal4-RORgamma UAS-luciferase reporter, 20 h; note: nearly all actives have a fitted effect of over 60% in size
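Stably transfected Drosophila Schneider cells are the test system, with ROR gamma fused to Gal4 and luciferase under UAS control; luminescence is read after 20 hr of 700 uM copper sulfate induction at ambient temperature.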
ALDH1A1 inh – ALDH1A1 (human) enzyme inhibition. AID 1030. 220,000 tested, 7.3% active. P00352. Purified ALDH1A1, NADH fluorescence, propionaldehyde substrate. Potency, µM (doses to about 75.3 µM), for inactives: top-dose activity, negative = inhibition, hits mostly inhibitors; active = well fitted inhibition curve with a large enough effect, not every such curve was filed as active; inconclusive = small, poorly fitted or top-dose-only effect, or another doubt; inactive = no such curve, though single readings can be large or run the other way;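 note: plate controls were no enzyme wells and a reference inhibitor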
Target sequence (P00352 whole entry, looked up): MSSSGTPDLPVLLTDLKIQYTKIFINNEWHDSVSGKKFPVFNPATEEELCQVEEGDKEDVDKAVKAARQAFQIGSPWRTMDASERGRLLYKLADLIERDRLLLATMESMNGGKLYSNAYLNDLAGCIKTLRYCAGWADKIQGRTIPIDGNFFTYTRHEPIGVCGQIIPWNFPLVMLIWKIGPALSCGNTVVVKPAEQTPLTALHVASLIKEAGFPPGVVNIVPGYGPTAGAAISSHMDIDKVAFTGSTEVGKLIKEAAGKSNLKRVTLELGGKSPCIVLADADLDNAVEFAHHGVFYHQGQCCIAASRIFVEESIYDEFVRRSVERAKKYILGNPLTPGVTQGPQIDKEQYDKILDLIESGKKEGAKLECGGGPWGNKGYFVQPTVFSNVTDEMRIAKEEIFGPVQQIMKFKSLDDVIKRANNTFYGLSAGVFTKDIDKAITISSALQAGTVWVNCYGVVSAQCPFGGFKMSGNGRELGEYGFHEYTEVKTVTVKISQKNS
VP16 counter – inhibits Gal4-VP16 luciferase reporter, ROR gamma counter-screen; Drosophila S2 Gal4-VP16 UAS-luciferase, luminescence, 20 h; Potency, µM (series often up to 53.6 µM), inactives show at the highest dose activity, negative = inhibition, hits mostly inhibitors; 310,000 tested, 3.5% active; AID 2546;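 note: Gal4-VP16 expression switched on by copper sulfate through the metallothionein promoter; nearly all actives have a fitted effect of over 50% in size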
Sfp PPTase inh – Sfp phosphopantetheinyl transferase inhibition | Biochemical Sfp PPTase activity, qHTS | Potency, µM, for the others: largest response in the series, negative = inhibition, usual class: inhibitors | 310,000 tested, 3.5% active | AID 1490;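 note: the enzyme is Sfp with the accession as filed and its product quenches rhodamine fluorescence; 0% = enzyme reaction without inhibitor and -100% = no enzyme wells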
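Fluorescence-quenching assay: 15 nM Sfp-PPTase preincubated 15 min at room temperature with compound, then 5 uM rhodamine-CoA and 12.5 uM BHQ-2-labelled YbbR peptide added. Fluorescence (ex 525/em 598 nm) read at start and after 30 min; difference gives rate.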
PLK1 PBD inh – PLK1 (human) polo-box domain binding inhibition; P53350; Plk1 PBD binding of FITC phosphopeptide, fluorescence polarization; Potency, µM, for inactives: max response, negative = inhibition, hits mostly inhibitors; 360,000 tested, 2.8% active; note: series mostly up to about 57 µM; nearly all actives have a fitted effect of over 65% in size
An asterisk follows results filed as active; ? = inconclusive; · = no result given; [ ] = another dose, or the depositor's remark. Unless noted, calls come from the whole dose curve; as a rule, active = well fitted curve in the direction sought with a large enough effect; inconclusive = small, poorly fitted or top-dose-only effect, or another doubt; inactive = no such curve, though single readings can be large; an effect the other way counts as inactive or inconclusive. Unless noted, % is set by controls: 0 for no effect and ±100 for the full control effect; potency is the fitted concentration of half-maximal effect.

SMILES	RORg inh	ALDH1A1 inh	VP16 counter	Sfp PPTase inh	PLK1 PBD inh
CC1CC=CC2C1C(=O)N(Cc1ccccc1)C2c1ccc2ccccc2c1 (stereo not given)	?	·	0.4%	?	·
CC(C)(C)C(=O)Nc1ccc(C(=O)NCc2cccnc2)cc1	29.3%	4.6%	25.0%	-3.2%	0.1%
COc1ccc(-c2coc3cc(OC(C)=O)cc(OC(C)=O)c3c2=O)cc1	24.2%	68.5%	-23.0%	-0.7%	·
CCC(=O)Nc1nc2ccccc2n1CCN(CC)CC	?	-9.2%	-12.2%	-2.3%	-8.6%
CCOC(=O)C1=C(C)Nc2nc(=S)[nH]n2C1c1ccc(Cl)cc1 (stereo not given)	10µM*	?	-13.5%	7.94µM*	23.8µM*
COc1ccc(C(=O)OCC2CC(c3ccccc3)=NO2)cc1OC (stereo not given)	0.8%	?	3.6%	-4.8%	10.6µM*
CCCC[C@H](NC(=O)[C@H](CC(C)C)NC(=O)[C@@H](Cc1c[nH]c2ccccc12)NC(=O)[C@H](Cc1ccccc1)NC(=O)[C@@H](Cc1c[nH]c2ccccc12)NC(=O)[C@H](CC(N)=O)NC(=O)[C@@H](Cc1c(Cl)cccc1Cl)NC(=O)[C@@H]1CCCN1C(=O)[C@H](Cc1ccccn1)NC(=O)[C@@H]1CCCN1C(=O)[C@H](N)CCCCNC(=O)c1cccnc1)C(N)=O	0.3%	·	-8.9%	-13.1%	·
O=C(N/N=C/c1c(O)n(-c2ccccc2Cl)c(=O)c2ccccc12)c1cccnc1	12.6µM*	14.1µM*	-7.1%	14.5%	37.5%
CN(C)c1ccc(NC(=S)N2CCN(c3ncc(C(F)(F)F)cc3Cl)CC2)cc1	10µM*	-5.4%	?	4.0%	-0.9%
CCc1nc2sc3c(c2c(=O)n1N)CC(C)(C)OC3	17.0%	10.9%	-8.2%	29.3%	5.8%
COc1ccc(N/C=C2\CCc3ccccc3C2=O)cc1	8.91µM*	?	?	56.2µM*	-3.5%
Cc1cccc(/N=C/c2nc(-c3ccccc3Br)oc2O)n1	-44.2%	3.55µM*	-1.0%	1.4%	-8.0%
O=C1C2C3C=CC(CC3)C2C(=O)N1c1ccccc1[N+](=O)[O-] (stereo not given)	-9.0%	?	-6.6%	56.2µM*	-8.3%
N[C@H](CCC(=O)N[C@H](CSN=O)C(=O)NCC(=O)O)C(=O)O	-16.7%	-12.1%	1.9%	31.6µM*	·
CCN(c1ccccc1)c1nc(=O)c2cccnc2s1	9.2%	20µM*	-7.4%	-4.4%	-8.7%
Cc1cccc(C)c1OCC(O)CN1CCc2ccccc2C1 (stereo not given)	·	·	·	·	5.9%
C/C(=N/Nc1ncc(C(F)(F)F)cc1Cl)c1ccncc1	?	39.8µM*	?	56.2µM*	3.5%
CCC(=O)c1ccc(OCC(=O)Nc2ccccc2N2CCCCC2)cc1	-9.8%	·	-0.9%	5.7%	-2.2%
Cn1cccc1/C=C1\SC(=S)N(NC(=O)c2cccc(Cl)c2)C1=O	14.1%	2µM*	-13.9%	-24.1%	35.3%
CC(=O)Nc1nc2n(n1)C(c1ccccc1)C=C(c1ccccc1)N2 (stereo not given)	-0.2%	?	7.0%	?	-12.1%
CS(=O)(=O)/C(C#N)=C/c1cccn1S(=O)(=O)c1cccc2ccccc12	·	·	·	·	-1.0%
Cc1cc(C)nc(NN=C(c2ccccc2)c2ccccc2)n1	7.94µM*	?	?	13.8%	2.8%
Cc1cc(C)nc(NN=C2CCCC2)n1	?	-1.6%	?	?	-0.8%
CC(C)(C)NC(=O)CN(C(=O)CN1C(=O)C(=O)c2ccccc21)C(C)(C)C	-4.8%	0.126µM*	3.8%[10 µM]	7.7%	-7.1%
COc1cc(/C=C/C(=O)c2cccc([N+](=O)[O-])c2)cc(OC)c1OC	15.8µM*	25.1µM*	?	-15.4%	?
SMILES	RORg inh	ALDH1A1 inh	VP16 counter	Sfp PPTase inh	PLK1 PBD inh
CCOc1ccc2nc(N/C(N)=N/C(=S)Nc3cccc(OC)c3)nc(C)c2c1	0.794µM*	·	?	17.1%	-8.4%
CCC(Sc1nc2cc3c(cc2c(=O)n1Cc1ccco1)OCO3)C(=O)NCCOC (stereo not given)	11.9%	2.24µM*	3.2%	-7.6%	-7.8%
COC(=O)c1ccccc1COc1cccn2c(N(C)C(=O)CCC3CCCC3)c(C)nc12	·	·	·	·	-13.3%
CCCCNC(=O)c1ccc(Cc2nc3ccccc3[nH]2)cc1	·	-3.4%	·	·	·
COc1ccc(CCCNC(=O)C2(C)Cc3c(-c4ccc5c(c4)OCO5)ccnc3O2)cc1 (stereo not given)	·	·	·	·	3.1%
C/C(=N\NC(=S)Nc1ccc(F)cc1)c1ccc2c(c1)OCCO2	1.26µM*	-1.8%	3.98µM*	12.2%	-6.9%
CC(C)NC(=S)N/N=C/c1sc(N2CCCCC2)nc1-c1cccs1	1.41µM*	?	?	-9.0%	-23.5%
CC(C)(C)c1ccc(OC(=O)Nc2ccc(O)c(C(=O)O)c2)cc1	?	-2.7%[13.5 µM]	1.26µM*	50.1µM*	-26.8%
CC(=O)ON(C(C)=O)S(=O)(=O)c1ccc(Cl)cc1	-7.2%	-7.3%	-6.8%	?	·
Cc1cc(C)c(C)c(C(=O)C(=O)c2ccccc2)c1	·	·	·	·	1.6%
COc1ccc(CCNC(=O)Cn2c(=O)n(-c3ccc(F)cc3F)c(=O)c3sccc32)cc1OC	-0.8%	?	-16.3%	8.1%	1.7%
COc1ccccc1CN(Cc1nc2ccccc2c(=O)[nH]1)C(=O)Nc1ccc(C)cc1	?	-9.5%	1.3%	-1.3%	-5.3%
COc1cccc(/C=N/NC(=O)C(=O)N2CCCCCC2)c1O	7.94µM*	·	10µM*	10.6%	0.7%
O=S1(=O)CC(N2CCN(CCO)CC2)CN1Cc1ccccc1 (stereo not given)	·	·	·	·	-10.0%
O=C(Nc1nc2c(s1)CCCC2)c1ccc(N2C(=O)CCC2=O)cc1	?	·	15.4%	10.2%	-1.7%
Cc1cc(C)cc(NC(=O)/C=C/c2ccc([N+](=O)[O-])s2)c1	0.4%	-0.9%	-12.2%	9.7%	-21.3%
CC(C)C[C@@H](CC(=O)N[C@@H](CCCN)CC(=O)N[C@@H]1CCNC[C@H]1C(=O)N[C@H](CC(=O)N[C@@H](CCC(=O)O)CC(=O)O)Cc1ccccc1)NC(=O)[C@@H]1CNCC[C@H]1N	5.9%	-6.5%	7.2%	-16.3%	·
Cn1cc(Cl)c(-c2n[nH]c(=S)n2-c2ccc(F)cc2)n1	-41.6%	5.3%	1.1%	-2.2%	1.2%
CCc1nnc(NC(=O)CSc2nccn2-c2cc(C)cc(C)c2)s1	17.8µM*	8.2%	?	11.0%	-14.7%
COc1ccc(NC(=O)c2cc3c(s2)CCC3)cc1S(=O)(=O)N1CCOCC1	?	0.562µM*	1.8%	1.9%	-5.6%
COc1ccc(C)cc1-n1nnnc1SC/C(O)=C(\C#N)c1nc2ccccc2[nH]1	12.6µM*	?	?	-4.3%	-8.5%
CC1=C(C#N)C(/C=N/OCc2ccc(F)cc2Cl)CC(=O)N1 (stereo not given)	37.5%	?	-1.7%	12.0%	29.9µM*
Cc1ccc([C@H]2C[C@H](O)[C@@H](n3cc(C4CC4)nn3)CN2C(=O)C2CCCCC2)cc1	·	·	·	·	2.1%
Cc1nn(CC(=O)NCCc2ccc(Cl)cc2)c(=O)c2cccn12	16.2%	·	1.2%	18.5%	26.7µM*
CO/N=C/c1ccc(N2CCN(C(=O)c3cccc(C(F)(F)F)c3)CC2)c([N+](=O)[O-])c1	?	?	?	13.3%	-0.7%
Cc1noc(C)c1-c1ccc2ncnc(NCc3cccc(-c4ccccc4)c3)c2c1	7.8%	·	?	9.5%	·
Cc1ccc(NC(=O)CN2CCC(NC(=O)C3CCCCC3)CC2)c(Br)c1	7.5%	0.7%	-7.3%	0.5%	-4.0%
CC1CCc2c(C(=O)Nc3nccs3)csc2C1 (stereo not given)	3.55µM*	1.7%	8.91µM*	9.0%	-4.0%
CCOc1ccc(NC(=O)c2ccc(NS(=O)(=O)c3cccc4cccnc34)cc2)cc1	·	·	·	·	5.7%
